Our source for the inhibition values is PubChem BioAssay AID463212 (Sanford-Burnham Center for Chemical Genomics, 2010).

In all, about 330,000 compounds went through this assay and about 4,400 (1.3%) were called active. The sample holds actives, similar compounds and a random draw of the others, so the mix is not that of the screen. Unmarked numbers belong to inactive results.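 Rule for the calls: active = growth inhibition of the mutant yeast at or above 50%; inactive = the rest.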

This test can be described thus: growth inhibition of tim23-1 ts yeast – luminescence, uHTS, primary screen (AID 463212).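 Note: temperature-sensitive mutant grown at 25 °C; plate controls were DMSO-treated mutant yeast for no effect and medium wells lacking yeast for full effect.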 The conditions noted are these: S. cerevisiae tim23-1 growth, BacTiter-Glo luminescence, 24 h; at 20 µM; active compounds read high.
Turning to `O=C(COC(=O)/C(=C/c1cccs1)c1cccs1)NCc1ccccc1Cl`, the inhibition was 24%. Turning to `CCOc1ccc(C(C)NC(=O)CN2C(=O)NC3(CCCCC3)C2=O)cc1OCC` (stereo unspecified), the inhibition is 7.68%. For `CC(C)(C)c1ccc(Oc2ccc(N)cc2)cc1`, the inhibition was 60.7% (active). With `CC(C)(C)C(=O)/C(C#N)=C/c1ccc(O)cc1`, the inhibition was 24%. Consider `CC(=O)NC(=S)Nc1ccc(NC(=O)c2cccnc2)cc1`, for which the inhibition was 16.1%.

As for `CCCCn1c(O)c(N=NC(=O)Cn2c(C(F)(F)F)nc3ccccc32)c2ccccc21`, the inhibition is -27.6%. With `O=C(NCc1ccc2c(c1)OCO2)C1CCCN(S(=O)(=O)c2cccs2)C1` (stereo unspecified), the inhibition is 7.36%. For the compound `Cc1cccc(N(C)C(=O)c2cc(S(=O)(=O)N3CCCCC3)c[nH]2)c1`, the inhibition is 23.4%. In the case of `O=C(Nc1ccc(Br)cc1)c1cc(S(=O)(=O)Nc2ccccn2)ccc1Cl`, the inhibition was -0.209%. Take `CSCC[C@H](NC(=O)N1CCn2c1nc1ccccc12)C(=O)NCc1ccc2c(c1)OCO2`: the inhibition is -0.587%. In the case of `COc1ccc2nc(NC(=O)NC3CCCCC3)sc2c1`, the inhibition is 58.4% (active).

On to `O=c1c2cc(Br)ccc2nc(-c2cccc(Cl)c2)n1O`, for which the inhibition was 65.8% (active). Regarding `CC(C)Cc1ccc(C(C)C(=N)N)cc1` (stereo unspecified), the inhibition is 3.35%. For the compound `O=C(c1cc2ccccc2o1)N1CCN(Cc2ccccc2)CC1`, the inhibition is 12.6%. As for `CC[C@]1(C(=O)OC)[C@H]2C(=O)N(Cc3ccccc3)C(=O)[C@H]2[C@H]2CN=C(SCc3ccc(Cl)cc3)N21`, the inhibition is 53.5% (active). For the compound `FC(F)(F)c1cccc(Nc2ncnc3ccccc23)c1`, the inhibition is 94% (active). Turning to `O=C(O)c1ccc(N/N=C/c2cn(-c3ccccc3)nc2-c2cccs2)cc1`, the inhibition is 40.4%.

For `CCN(C(=O)c1cc([N+](=O)[O-])ccc1NCc1cccnc1)c1ccccc1`, the inhibition is 24.3%. Regarding `O=C(/C=C/c1ccccc1)N/C(=C/c1ccccc1)C(=O)Nc1ccccc1O`, the inhibition was 19.1%.

On to `O=C(Nc1ccc(N2CCN(C(=O)c3cccs3)CC2)cc1)c1cccnc1Cl`, for which the inhibition was 12.9%. For the compound `Cc1cccc(C(C)C)c1NC(=O)COC(=O)C1CC(=O)N(Cc2ccccc2)C1` (stereo unspecified), the inhibition was -6%.

For the compound `Cc1ccc(NS(=O)(=O)c2ccc3c(c2)oc(=O)n3C)c(C)c1`, the inhibition was 21.8%.

For `O=C(COC(=O)CNC(=O)C1CCCCC1)Nc1cccc(F)c1`, the inhibition was 17.5%. For the compound `CCOC(=O)C[C@H]1c2ccc(C(F)(F)F)cc2S(=O)(=O)N1c1ccccc1`, the inhibition was 33.9%. Regarding `O=C(Oc1ccc([N+](=O)[O-])cc1)c1ccc2ccccc2n1`, the inhibition is 69.8% (active). `S=C(NCCCc1ccccc1)Nc1ccc(Br)cc1`: the inhibition was 62.8% (active). For `CNS(=O)(=O)c1cnccc1N1CCN(c2cccc(C)c2)CC1`, the inhibition is 0.287%. As to `O=S(=O)(c1cccc2nonc12)N1CCN(c2cccc(Cl)c2)CC1`, the inhibition is 22.8%. On to `Cc1nn(CC(=O)N2CCCCC2)c(=O)c2nn(-c3ccccc3)c(C)c12`, for which the inhibition was 5.69%. Consider `O=C(N/N=C\c1ccc(-c2ccc(Cl)c(Cl)c2)o1)C(=O)N1CCCC1`, for which the inhibition is -5.25%. Take `CCOc1ccc(S(=O)(=O)NCCCn2ccnc2)cc1NC(C)=O`: the inhibition is -2.51%.

Take `Cc1ccc(OC(=O)c2c(C)nn(-c3ccccc3)c2C)cc1`: the inhibition was 23%. Next, `Cc1ccccc1NC(=S)NNC(=O)c1cccc(Br)c1`: 14.7%. In the case of `O=C(Nc1ccc(Cl)cc1)Nc1nnc(/C=C/c2ccccc2)s1`, the inhibition was -4.19%.

As to `Cc1ccc(S(=O)(=O)NCC(C)NS(C)(=O)=O)cc1` (stereo unspecified), the inhibition is -7.63%.

As to `CC(C)(C)Nc1nc(-c2ccccn2)nc2ccccc12`, the inhibition is -51.4%.

For `Cc1cc(C)cc(OCC(=O)O/N=C(\N)Cc2ccc([N+](=O)[O-])cc2)c1`, the inhibition is 26.9%. Turning to `CCOC(=O)C1=C(C)N=c2s/c(=C\C(=O)OC)c(=O)n2C1c1ccc(OC)cc1` (stereo unspecified), the inhibition is 52.3% (active). As for `CC(=O)Nc1cccc(C(=O)OCC(=O)c2ccc3c(c2)OCO3)c1`, the figure is 2.44%.

Take `Cc1cccc(NC(=O)Nc2cccc(Oc3c(F)c(F)c(F)c(F)c3F)c2)c1`: the inhibition was 17%. As for `O=C(OCC(=O)N1CCCCCC1)c1cnc(Cl)c(Cl)c1`, the figure is 2.9%; as for `O=C(NCc1ccccc1)c1onc(CSc2nc3ccccc3[nH]2)c1C(=O)NCc1ccccc1`, 6.16%; as for `CCCn1nc(C(=O)NNC(=O)CCOc2ccccc2OCC)c2ccccc2c1=O`, -4.04%. In the case of `Cc1cc(C(=O)CCl)c(C)n1CC1COc2ccccc2O1` (stereo unspecified), the inhibition is 34.4%.

Consider `CCOC(=O)/C=C/C(=O)OCC(=O)NC(c1ccccc1)c1ccccc1`, for which the inhibition is 40.9%. For `Clc1ccc(Cc2nnc(-c3cccs3)o2)cc1`, the inhibition is 15%. As to `Cc1ccc2cc3cc(C(=O)N4CCCCCC4)oc3nc2c1`, the inhibition is 53.8% (active).

On to `Cc1ccc(NC(=O)C(=O)NCc2ccc(/C=N/NC(=O)c3c(C)nc4cc(C)ccn34)o2)cc1`, for which the inhibition is 13.6%. `Cc1ccc(S(=O)(=O)N2CC(O)C[C@H]2C(=O)OCC(=O)Nc2ccc(N3CCOCC3)cc2)cc1C` (stereo partly specified): the inhibition was 4.11%. As for `N#Cc1cccc(CSc2ncnc(N)n2)c1`, the inhibition was 10.7%. Next, `COc1ccc(Oc2cn[nH]c2-c2ccc(OC)cc2O)cc1`: 66.3% (active). Take `COc1ccc(Cn2c(=S)[nH]c3cc(C(=O)NCCCN4CCOCC4)ccc3c2=O)cc1`: the inhibition was 18%. As to `COc1ccc(CCNC(=O)CN(c2ccccc2)S(C)(=O)=O)cc1`, the inhibition was 10.1%. Next, `COCCNC(=O)/C(C#N)=C/c1cccc(OCc2ccccc2)c1`: 68.2% (active). Regarding `Cc1ccc(NC(=O)c2nc[nH]c2C(=O)N2CCCCC2)c(C(=O)c2ccccc2)c1`, the inhibition was 6.29%. As for `CCc1ccc(NC(=O)NC(C)c2ccc3c(c2)OCO3)cc1` (stereo unspecified), the figure is 22.5%. In the case of `CNC(=O)c1nnc(Cc2ccc(Cl)cc2)o1`, the inhibition was 13.1%.

In the case of `O=C(COC(=O)c1ccccc1)c1ccc2c(c1)OCCO2`, the inhibition is 16.5%.

Regarding `Cc1ccc(Oc2nc(-c3ccccn3)nc3ccccc23)cc1`, the inhibition was 63.6% (active). With `Cc1[nH]c2ccccc2c1/C=C(/C#N)C(=O)NC(C)C`, the inhibition was 10.2%. As for `CC(C)(C)NC(=O)CSc1nnc(NC(=O)CCc2ccccc2)s1`, the figure is 8.92%; as for `COc1ccc(CS(=O)/C(Cl)=C(/Cl)C(=O)Nc2ccc(OC)nc2)cc1` (stereo unspecified), 85.7% (active).

On to `O=C(N/N=C/c1cc2c(cc1Br)OCO2)C1COc2ccccc2O1` (stereo unspecified), for which the inhibition was 22.2%.

Turning to `COc1cccc(NC(=O)COC(=O)CCOc2ccccc2OC)c1`, the inhibition was 8.9%.

For `Cn1cccc1C(=O)OCC(=O)c1ccc(Br)s1`, the inhibition was 15.9%. As for `O=C(/C=C/c1c(F)cccc1Cl)Nc1nn[nH]n1`, the inhibition is 9.19%.

For the compound `Fc1ccccc1-c1cc2cc3c(cc2cn1)OCO3`, the inhibition is 54.8% (active).

As for `Cc1ccc(C)c(OCc2cc(C(=O)N3CCN(c4cnccn4)CC3)no2)c1`, the inhibition was 23.9%.

`CCc1ccc(NC(=O)Cn2nc(C)c([N+](=O)[O-])c2C)cc1`: the inhibition was 25.5%.

Regarding `Cc1cccc(-c2nc3ccc(C(=O)NCCN4CCN(C)CC4)cc3nc2-c2cccc(C)c2)c1`, the inhibition was 25.1%. As to `COc1ccc(C(=O)Nc2cccc(NC(=O)c3ccc(OC)cc3OC)n2)c(OC)c1`, the inhibition was -26.2%. Consider `CCCOc1ccc(CN(CCO)CCO)cc1C(=O)OC`, for which the inhibition was 1.64%. Take `Cc1cc2c(cc1C)N(C(=O)CN1C(=O)c3ccccc3C1=O)C(C)(C)c1ssc(=S)c1-2`: the inhibition was 30.3%.

Consider `COc1cc(/C=C2/C(=O)ON=C2C)ccc1OCc1cccc(F)c1`, for which the inhibition was 52.2% (active). Next, `CCN(CC(=O)Nc1ccc(OC)cc1)C(=O)CSCc1ccc(C)cc1`: 25%; `Cc1nn(-c2ccccc2)c(C)c1/C=C/C(=O)OC(C)C(N)=O` (stereo unspecified): 10.4%; `COc1ccc(-n2cnc3cc(C(=O)NC4CCCC4)ccc32)cc1`: 17.7%. `CC1CCN(C(=S)c2cccc([N+](=O)[O-])c2)CC1`: the inhibition is 21.4%. Next, `N#Cc1ccc(N2Cc3ccccc3/C2=N/C(=O)Nc2ccc(Cl)cc2)cc1`: 28.7%; `CCc1ccc(Nc2n[n+](-c3ccccc3)c(-c3cccc(Cl)c3Cl)s2)cc1`: 36.3%; `Cc1cccc(Oc2c([N+](=O)[O-])c(=O)n(C)c3ccccc23)c1`: 56% (active). Next, `COc1ccc(C2NC(=O)c3ccccc3N2)cc1` (stereo unspecified): 16.7%; `CCCCOc1ccc(CON(C(C)=O)C(C)=O)cc1Cl`: 27%. Regarding `CC(=O)Nc1ccc(Oc2ccc3c(c2)C(=O)NC3=O)cc1`, the inhibition was -0.541%. Next, `COc1cccc2c1CCC(NC(C)=O)C2=O` (stereo unspecified): 0.522%; `Cc1ccc2nc(N3CCN(C(=O)c4ccco4)CC3)sc2c1`: 26.4%. As for `O=C(CN1CCC(NC(=O)C2CC2)CC1)Nc1ccccc1[N+](=O)[O-]`, the inhibition was 8.81%. On to `CCOc1ccc(N/C(N)=N/c2nc(C)c(C)c(=O)[nH]2)cc1`, for which the inhibition was 12.2%. On to `Cc1ccccc1NCC(=O)N/N=C\c1ccc([N+](=O)[O-])s1`, for which the inhibition was 62.7% (active). Take `O=C(N[C@H]1C/C=C\C(c2cccc(F)c2)N(Cc2ccccc2)C(=O)C1)OCC1c2ccccc2-c2ccccc21` (stereo partly specified): the inhibition was 59.7% (active). As for `CC[C@]1(C(=O)OC)[C@H]2C(=O)N(Cc3ccccc3)C(=O)[C@H]2[C@H]2CN=C(SCc3ccc(C#N)cc3)N21`, the inhibition was 46.4%.
